Data from PubChem BioAssay AID2081 (NMMLSC, 2009).
Activity calls are given as the source filed them. How the calls were made is not given here.

Biological target: Bcl-2-like protein 2 (Homo sapiens) (UniProt Q92843)
Experiment: Bcl-W/Bim complex disruptors – biochemical, multiplexed, bead-based flow cytometry, HTS hits, confirmation (AID 2081)

Bcl-2-like protein 2 (Homo sapiens), sequence (Q92843 whole entry, looked up): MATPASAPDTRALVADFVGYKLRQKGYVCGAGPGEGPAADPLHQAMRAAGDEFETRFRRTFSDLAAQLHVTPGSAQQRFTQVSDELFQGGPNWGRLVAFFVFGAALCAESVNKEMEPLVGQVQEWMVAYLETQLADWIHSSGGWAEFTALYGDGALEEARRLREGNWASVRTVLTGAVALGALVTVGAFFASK

Compound	outcome
O=C1NC(=O)C2(Cc3c(nc4ccccn4c3=O)N3CCCCCC32)C(=O)N1Cc1ccccc1 (configuration not stated)	inactive
O=C1NC(=O)C(=Cc2ccc(-c3cc(Cl)ccc3[N+](=O)[O-])o2)C(=O)N1	inactive
